# In ChEMBL document CHEMBL2218924, “A broad activity screen in support of a chemogenomic map for kinase signalling research and drug discovery” (Biochem J, 2013):
# Tests used:
# [1] = molecular target: T1, Phosphorylase b kinase gamma catalytic chain, liver/testis isoform (Homo sapiens) (UniProt P15735); details: at 1 µM
# T1 sequence (whole entry): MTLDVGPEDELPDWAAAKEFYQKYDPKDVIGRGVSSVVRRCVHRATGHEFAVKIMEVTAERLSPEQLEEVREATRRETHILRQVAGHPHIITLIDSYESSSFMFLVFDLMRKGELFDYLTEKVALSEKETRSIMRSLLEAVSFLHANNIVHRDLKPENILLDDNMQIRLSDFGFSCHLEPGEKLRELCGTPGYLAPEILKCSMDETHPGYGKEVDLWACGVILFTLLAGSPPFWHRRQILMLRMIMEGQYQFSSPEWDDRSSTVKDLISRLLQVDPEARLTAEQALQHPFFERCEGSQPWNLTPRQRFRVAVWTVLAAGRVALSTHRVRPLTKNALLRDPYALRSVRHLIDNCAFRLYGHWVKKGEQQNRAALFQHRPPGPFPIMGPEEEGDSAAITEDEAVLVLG
# [2] = molecular target: T1, Phosphorylase b kinase gamma catalytic chain, liver/testis isoform (Homo sapiens); details: at 10 µM
# [3] = molecular target: Serine/threonine-protein kinase pim-1 (Homo sapiens) (UniProt P11309); details: at 1 µM
# Sequence of Serine/threonine-protein kinase pim-1 (Homo sapiens) (P11309 whole entry, looked up): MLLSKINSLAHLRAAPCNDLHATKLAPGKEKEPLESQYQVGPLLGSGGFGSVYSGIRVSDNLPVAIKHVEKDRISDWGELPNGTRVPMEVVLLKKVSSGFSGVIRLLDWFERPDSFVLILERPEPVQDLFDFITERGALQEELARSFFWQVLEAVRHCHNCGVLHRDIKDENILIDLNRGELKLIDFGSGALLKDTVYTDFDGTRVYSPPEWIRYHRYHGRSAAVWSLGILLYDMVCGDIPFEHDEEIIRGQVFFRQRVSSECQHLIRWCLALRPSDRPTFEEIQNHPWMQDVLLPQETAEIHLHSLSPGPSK
# [4] = molecular target: Serine/threonine-protein kinase pim-1 (Homo sapiens) (UniProt P11309); details: at 10 µM
# [5] = molecular target: Serine/threonine-protein kinase pim-2 (Homo sapiens) (UniProt Q9P1W9); details: at 1 µM
# Sequence of Serine/threonine-protein kinase pim-2 (Homo sapiens) (Q9P1W9 whole entry, looked up): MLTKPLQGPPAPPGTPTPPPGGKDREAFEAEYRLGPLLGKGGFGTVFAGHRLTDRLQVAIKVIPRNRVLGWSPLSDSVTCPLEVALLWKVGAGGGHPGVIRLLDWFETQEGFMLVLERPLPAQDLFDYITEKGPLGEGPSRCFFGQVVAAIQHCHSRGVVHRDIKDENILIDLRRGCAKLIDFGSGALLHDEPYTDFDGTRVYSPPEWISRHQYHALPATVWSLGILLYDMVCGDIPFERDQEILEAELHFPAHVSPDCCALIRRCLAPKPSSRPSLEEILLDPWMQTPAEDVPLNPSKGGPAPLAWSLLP
# [6] = molecular target: Serine/threonine-protein kinase pim-2 (Homo sapiens) (UniProt Q9P1W9); details: at 10 µM
# [7] = molecular target: Serine/threonine-protein kinase pim-3 (Homo sapiens) (UniProt Q86V86); details: at 1 µM
# [8] = molecular target: Serine/threonine-protein kinase pim-3 (Homo sapiens) (UniProt Q86V86); details: at 10 µM
# [9] = molecular target: Serine/threonine-protein kinase PLK1 (Homo sapiens) (UniProt P53350); details: at 1 µM
# Sequence of Serine/threonine-protein kinase PLK1 (Homo sapiens) (P53350 whole entry): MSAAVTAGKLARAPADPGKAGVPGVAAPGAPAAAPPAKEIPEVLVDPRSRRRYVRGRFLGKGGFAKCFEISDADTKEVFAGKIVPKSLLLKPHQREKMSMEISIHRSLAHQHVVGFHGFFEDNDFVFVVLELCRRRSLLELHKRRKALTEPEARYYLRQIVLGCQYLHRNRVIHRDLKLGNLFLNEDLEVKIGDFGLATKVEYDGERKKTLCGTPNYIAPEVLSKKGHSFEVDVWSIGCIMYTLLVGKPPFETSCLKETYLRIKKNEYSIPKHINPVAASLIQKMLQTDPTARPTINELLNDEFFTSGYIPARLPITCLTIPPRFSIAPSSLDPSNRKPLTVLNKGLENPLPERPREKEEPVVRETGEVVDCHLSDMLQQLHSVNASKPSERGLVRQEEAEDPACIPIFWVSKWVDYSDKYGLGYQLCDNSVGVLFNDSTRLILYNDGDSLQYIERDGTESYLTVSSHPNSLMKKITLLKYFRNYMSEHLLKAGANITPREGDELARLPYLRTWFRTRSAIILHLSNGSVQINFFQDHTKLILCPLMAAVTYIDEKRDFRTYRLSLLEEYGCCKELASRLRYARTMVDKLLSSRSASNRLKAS
# [10] = molecular target: Serine/threonine-protein kinase PLK1 (Homo sapiens) (UniProt P53350); details: at 10 µM
SMILES,residual activity [1],residual activity [2],residual activity [3],residual activity [4],residual activity [5],residual activity [6],residual activity [7],residual activity [8],residual activity [9],residual activity [10]
COc1ccc(C(=O)Nc2sc3c(c2C(N)=O)CCCC3)cc1OC,78%,84%,80%,97%,87%,114%,92%,97%,94%,75%
N#Cc1cnc2cnc(NCc3cccnc3)cc2c1Nc1ccc(F)c(Cl)c1,3%,2%,27%,18%,84%,63%,97%,94%,–,–
Nc1ccc2ncnc(NCCc3ccc(Oc4ccccc4)cc3)c2c1,88%,75%,100%,93%,93%,136%,90%,89%,90%,85%
Oc1ccc(-c2nc(-c3ccc(F)cc3)c(-c3ccncc3)[nH]2)cc1,107%,98%,96%,91%,125%,–,96%,92%,94%,83%
O=c1cc(-c2cccc3c2Sc2ccccc2S3)oc(N2CCOCC2)c1,96%,100%,93%,30%,68%,29%,102%,85%,95%,99%
Cc1ccc(NC2=CC(=O)c3sc(C)nc3C2=O)cc1,114%,92%,94%,85%,99%,111%,91%,92%,87%,89%
Cn1cc(/C=C2\C(=O)Nc3ccc(S(N)(=O)=O)cc32)c2ccccc21,24%,9%,76%,111%,109%,97%,102%,–,109%,93%
Cc1cc(Nc2nc(-c3ccccc3)nc3ccccc23)n[nH]1,–,35%,104%,57%,126%,–,–,–,73%,40%
CC(=O)c1ccc(N2CCOCC2)cc1O,–,–,82%,87%,91%,129%,96%,91%,91%,68%
c1ccc(-c2n[nH]c3c2oc2ccccc23)cc1,–,–,85%,84%,83%,123%,92%,90%,85%,67%
Cc1cncc2cccc(S(=O)(=O)N3CCCN(C(=O)CN)C[C@H]3C)c12,82%,49%,100%,84%,–,–,92%,86%,90%,59%
CN(C)CCCn1cc(C2=C(c3c[nH]c4ccccc34)C(=O)NC2=O)c2ccccc21,88%,63%,–,–,15%,4%,22%,5%,114%,84%
Oc1c2ccccc2c2c3c(cccc13)N=N2,77%,15%,68%,18%,58%,21%,75%,59%,69%,64%
N#C/C(=C(\N)Sc1ccc(N)cc1)c1ccccc1C(F)(F)F,–,108%,79%,83%,130%,133%,87%,84%,85%,90%
O=C1Nc2ccc(Br)cc2/C1=C\c1cc2c([nH]1)CCCC2,77%,78%,–,105%,129%,106%,105%,112%,82%,80%
COc1cc2ncnc(N3CCN(C(=O)Nc4ccc(Oc5ccccc5)cc4)CC3)c2cc1OC,103%,122%,111%,122%,92%,149%,91%,93%,63%,61%
Nc1nc(Nc2ccc(S(N)(=O)=O)cc2)nn1C(=S)Nc1c(F)cccc1F,86%,31%,96%,77%,125%,–,95%,95%,–,–
COc1ccc(OC)c2c(=S)c3ccccc3[nH]c12,119%,103%,97%,52%,117%,77%,88%,80%,80%,91%
COc1cc2ncc(-c3ccccc3)nc2cc1OC,–,–,81%,82%,127%,144%,95%,99%,88%,75%

SMILES,residual activity [1],residual activity [2],residual activity [3],residual activity [4],residual activity [5],residual activity [6],residual activity [7],residual activity [8],residual activity [9],residual activity [10]
Cc1ccc(S(=O)(=O)/C=C/C#N)cc1,114%,111%,97%,95%,111%,103%,91%,102%,92%,102%
c1ccc(-c2n[nH]cc2-c2ccnc3ccccc23)nc1,95%,102%,96%,85%,–,–,99%,100%,80%,72%
O=C(Nc1cccc(Nc2cc(Nc3cccc(C(F)(F)F)c3)ncn2)c1)C1CC1,86%,98%,112%,–,88%,108%,93%,102%,99%,91%
Ic1cccc(CSc2nnc(-c3ccncc3)o2)c1,106%,84%,104%,73%,93%,86%,78%,84%,72%,74%
COc1cc2ncnc(Nc3ccc(O)c(Br)c3)c2cc1OC,97%,94%,66%,29%,78%,66%,87%,70%,64%,54%
CCN(CC)CCCCN1c2ccccc2Oc2ccc(Cl)cc21,112%,122%,–,–,97%,125%,92%,47%,109%,76%
NC(=O)c1ccc2[nH]c(-c3ccc(Oc4ccc(Cl)cc4)cc3)nc2c1,89%,80%,121%,116%,108%,119%,83%,83%,75%,69%
Cc1cc2ncc(-c3ccccc3)nc2cc1C,94%,101%,97%,84%,126%,–,100%,96%,81%,75%
N#CCCc1ccc2c(c1)-c1[nH]c3ccc([N+](=O)[O-])cc3c1CC(=O)N2,–,–,–,69%,120%,–,–,–,–,–
CCN(CC)C(=O)c1ccc(Nc2nc(OCC3CCCCC3)c3nc[nH]c3n2)cc1,–,–,77%,56%,143%,–,–,–,78%,66%
CC(C)n1cnc2/c(=N/c3cccc(Cl)c3)nc(NCCO)[nH]c21,52%,33%,115%,66%,137%,93%,84%,71%,30%,6%
CC(=O)O/N=C1\C(=C2\C(=O)Nc3cc(Br)ccc32)Nc2ccccc21,92%,70%,92%,87%,134%,67%,84%,84%,79%,76%
c1ccc2c(-c3ccncc3)c[nH]c2c1,103%,86%,97%,49%,97%,–,91%,86%,86%,65%
COc1cc2ncnc(Nc3ccc(NC(=O)c4ccccc4)cc3)c2cc1OC,101%,–,88%,96%,85%,–,107%,99%,105%,–
CO[C@@H]1[C@H](N(C)C(=O)c2ccccc2)C[C@H]2O[C@]1(C)n1c3ccccc3c3c4c(c5c6ccccc6n2c5c31)C(=O)NC4,44%,29%,33%,16%,80%,94%,93%,88%,–,61%
CC(C)n1cnc2c(NCc3ccccc3)nc(NCCCO)nc21,96%,75%,107%,75%,134%,87%,93%,96%,89%,52%
Cc1cccc(-c2[nH]c(C(C)(C)C)nc2-c2ccc3c(c2)OCO3)n1,–,–,–,–,–,–,103%,97%,80%,75%
N#CC(C#N)=C(N)/C(C#N)=C/c1ccc(O)cc1,–,–,–,–,–,118%,–,88%,79%,36%
COc1cccc(-c2cc(=O)c3ccccc3o2)c1N,113%,117%,82%,58%,126%,102%,89%,91%,81%,102%
